Compound activity from PubChem.
CtBP-E1A inh: inhibitors of CtBP/E1A interaction | AlphaScreen GST-E1A/His-CtBP binding, 1536-well; active compounds read low | activity change, % (test concentration not listed) | hit rate 0.49% among 340,000; in the data active = activity change below about -65%; inconclusive = mostly about -30% to -63%
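GST-E1A and His-tagged CtBP (125 nM each as 5X stock) were preincubated with pin-transferred compound for 2 h at 37 °C in the dark, then glutathione donor and nickel acceptor beads were added for 1 h before AlphaScreen reading.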
IL1B secr inh: inhibitors of inflammasome signaling (IL-1 beta secretion) | THP-1 LPS/ATP IL-1B secretion, AlphaLISA, 16 h; active compounds read low | activity change, % at 57.5 µM | hit rate 4.7% among 360,000; in the data active = activity change below about -50%; inconclusive = mostly about -30% to -49%
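THP-1 cells pretreated 1 hr with compounds (up to 57.5 uM final), then stimulated with LPS (250 ng/mL final) plus ATP (1.25 mM final); secreted IL-1B measured by AlphaLISA after 16 hr, decreased signal indicating inhibition.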
TDP1 block: blocks human tyrosyl-DNA phosphodiesterase 1 | Q9NUW8 | recombinant TDP1, AlphaScreen DNA substrate cleavage | Potency, µM (series often up to 130 µM), for the others: at the highest dose activity change, negative = inhibition, hits mostly inhibitors | hit rate 0.28% among 350,000; note: potency is the fitted concentration of half-maximal effect; nearly all actives have a fitted effect of over 40% in size
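Recombinant E. coli-expressed Tdp1 (1 nM) preincubated with compound 15 min at RT, then 5'-biotin/3'-phosphotyrosine-FITC DNA substrate (15 nM) added for 5 min. AlphaScreen beads (10 ug/ml) added, 10 min RT; tyrosine-FITC cleavage read as signal loss.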
Six1-Eya2 inh: Six1/Eya2 interaction inhibition | Q15475+O00167 | AlphaScreen GST-Six1/His-Eya2 binding, biochemical; active compounds read low | activity change, % (no concentration beside the values) | hit rate 0.56% among 360,000 | AID 651725; in the data active = activity change below about -65%; inconclusive = mostly about -30% to -63%
Target sequence (O00167 whole entry, looked up): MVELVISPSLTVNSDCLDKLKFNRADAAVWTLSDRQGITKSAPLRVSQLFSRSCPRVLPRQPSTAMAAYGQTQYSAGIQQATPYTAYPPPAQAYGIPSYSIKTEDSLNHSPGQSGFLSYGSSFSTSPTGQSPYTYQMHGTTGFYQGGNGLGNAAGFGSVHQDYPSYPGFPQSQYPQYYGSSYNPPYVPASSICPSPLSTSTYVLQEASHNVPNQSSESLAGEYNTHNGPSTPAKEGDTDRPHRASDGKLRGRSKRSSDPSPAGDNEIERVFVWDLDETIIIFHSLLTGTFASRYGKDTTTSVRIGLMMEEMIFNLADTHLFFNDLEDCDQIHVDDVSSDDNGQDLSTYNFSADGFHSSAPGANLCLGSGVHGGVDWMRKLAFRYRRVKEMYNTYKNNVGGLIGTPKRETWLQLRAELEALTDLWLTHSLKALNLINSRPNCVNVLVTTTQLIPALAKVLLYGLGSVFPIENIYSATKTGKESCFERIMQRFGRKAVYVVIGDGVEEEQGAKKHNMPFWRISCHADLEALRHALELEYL
Target sequence (Q15475 whole entry, looked up): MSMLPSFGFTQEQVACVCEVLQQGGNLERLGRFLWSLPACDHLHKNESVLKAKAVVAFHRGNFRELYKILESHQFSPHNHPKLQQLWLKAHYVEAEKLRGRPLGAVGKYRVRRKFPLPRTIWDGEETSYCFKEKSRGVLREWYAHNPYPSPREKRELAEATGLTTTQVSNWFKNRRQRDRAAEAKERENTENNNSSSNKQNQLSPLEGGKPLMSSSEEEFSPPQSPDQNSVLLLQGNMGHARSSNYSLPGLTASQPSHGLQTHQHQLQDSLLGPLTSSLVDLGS
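AlphaScreen luminescence read after one hour at 37 °C in darkness. Pin-transferred compounds met GST-Six1 and His-Eya2 protein (5X stock 250 nM/500 nM) plus glutathione donor and Ni-chelate acceptor beads (5X, 50 ug/mL).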
TDP1 cell noCPT: qHTS for Inhibitors of human tyrosyl-DNA phosphodiesterase 1 (TDP1): qHTS in cells in absence of CPT. Potency, µM (titrated, usually from 46.2 µM), for inactives: top-dose activity change, negative = growth inhibition, actives largely listed as inhibitors. DT40 Tdp1-/- hTDP1 cells, no CPT, ATP luminescence, 48 h. AID 686978, 2013. hit rate 15% among 420,000; note: potency is the fitted concentration of half-maximal effect; nearly all actives have a fitted effect of over 55% in size
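Stably hTDP1-transfected Tdp1-null chicken DT40 cells were treated with library compounds minus camptothecin and grown for at least 48 hr at 37 °C, after which cellular ATP was quantified by luminescence.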
TDP1 cell CPT: growth inhibition of DT40 Tdp1-/-;hTDP1 cells with camptothecin (screen for TDP1 inhibitors). hit rate 12% among 420,000. chicken DT40 Tdp1-/-;hTDP1 cells + 20 nM CPT, ATP luminescence, 48 h. Potency, µM (doses to about 46.2 µM), for inactives: top-dose activity change, negative = growth inhibition, actives largely listed as inhibitors. AID 686979; note: potency is the fitted concentration of half-maximal effect; nearly all actives have a fitted effect of over 55% in size
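Chicken DT40 Tdp1-/- cells complemented with human TDP1, 400 cells/well, exposed to compounds plus 20 nM camptothecin for at least 48 h at 37 C; viability read as ATP content by CellTiter-Glo luminescence.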
* hit, by the source's call; ? = inconclusive; · = not tested or not shown; [ ] = remark or other dose. In the library only some 18% were active in any assay of this set; here they are far more common. Unless noted, calls come from the whole dose curve; as a rule, active = well fitted curve in the direction sought with a large enough effect; inconclusive = small, poorly fitted or top-dose-only effect, or another doubt; inactive = no such curve, though single readings can be large; an effect the other way counts as inactive or inconclusive. % is set by controls: 0 for no effect and ±100 for the full control effect.

SMILES	CtBP-E1A inh	IL1B secr inh	TDP1 block	Six1-Eya2 inh	TDP1 cell noCPT	TDP1 cell CPT
O=C(c1c(F)cccc1F)N(Cc1ccccc1)Cc1ccccc1	20	?	?	4	12µM*	12µM*
CCc1ccc(C(=O)N2CCC(c3nc4ccccc4s3)CC2)cc1	-8	0	-6%	-1	?	?
CS(=O)(=O)Oc1ccc2c(c1)O/C(=C\c1cccnc1)C2=O	0	·	1%	2	-16%	1%
CCOC(=O)c1[nH]c(C)c(C(=O)Nc2ccccc2F)c1C	-17	0	5%	-5	2.6µM*	2.3µM*
Cc1cccc(C2=NN(c3ccccc3)[C@@H](C(=O)N3CCOC3=O)[C@@H]2c2ccc(Cl)cc2)c1	-4	26	-6%[56.1 µM]	17	?	-22%
CN1Cc2c(N3CCOCC3)nc3sc(C(=O)c4ccc(Br)cc4)c(N)c3c2CC1(C)C	-10	·	11%	-16	5.2µM*	4.1µM*
COc1cc([N+](=O)[O-])cc(/C=N/NC(=O)Cn2nc(C)cc2C)c1O	?	7	·	-91*	23µM*	?
COc1ccc(NC(=O)C2(C)CCN2C(=O)c2ccccc2CCc2ccccc2)cc1OC (stereo unspecified)	-21	-1	·	-18	9.2µM*	15µM*
Cn1cc([C@]2(O)C(=O)Nc3ccc(F)cc32)c2ccccc21	1	7	·	0	-29%	-12%
C#CCN1C(=O)S/C(=C/c2cc(C)n(CC)c2C)C1=O	-12	-6	5%	-14	21µM*	?
COc1ccc(C)cc1NC(=O)N1CCC(CN2CCOCC2)CC1	·	·	-11%	·	17%	1%
C=CCn1c(=O)c(C(=O)Nc2cccnc2)c(O)c2ccccc21	-9	18	8%	9	?	?
OC(c1ccccc1)(c1ccc(F)cc1)C(c1ccccc1)N1CCOCC1 (stereo unspecified)	5	-2	-2%	-4	18µM*	16µM*
COc1ccc(-n2cc(-c3ccccc3)c3c(NN4CCOCC4)ncnc32)cc1	-8	-85*	3%	-10	16µM*	?
COc1ccc(CCn2c(N)c(S(=O)(=O)c3cccs3)c3nc4ccccc4nc32)cc1OC	8	-55*	-3%	-67*	?	?
CCNC(=O)COC(=O)c1cc(C)n(-c2ccccc2)c1C	-2	7	3%	1	-24%	-28%
COc1ccc(-c2nnc(NC(=O)c3ccco3)s2)cc1	-3	-16	40µM*	8	1%	-1%
CCN(CC)CCNc1ncnc2c1sc1nc(N3CCCC3)c3c(c12)CC(C)(C)OC3	-25	-75*	5%	-15	?	?
CCOc1ccc2c(c1)c1nnc(SCC(=O)N3CCC(C)CC3)nc1n2C	-17	?	7%	-9	?	?
CC[C@H](C)[C@H]1CNC(=O)C(=O)N1CC1CCN(CCCc2ccc(OC)c(OC)c2)CC1	-3	16	·	0	-5%	-2%
COc1ccc(OC)c(NC(=O)c2ccccc2NC(=O)c2ccco2)c1	-27	-3	3%	-25	?	?
O=C(COC(=O)c1ccc(O)cc1O)Nc1cc(-c2ccccc2)nn1-c1ccccc1	-3	-58*	0%	-2	18µM*	?
CCOC(=O)c1cc2c(=O)n3ccccc3nc2n(CC2CCCO2)c1=NC(=O)c1ccc(OC)cc1OC (stereo unspecified)	·	·	-3%	·	16µM*	?
CN(Cc1ccccc1)C(=O)Cn1nnc(-c2ccccc2)c1COc1ccccc1	0	-26	·	1	21µM*	?
